# According to paper PMC7862700, “An all-to-all approach to the identification of sequence-specific readers for epigenetic DNA modifications on cytosine”:
# Columns and labels:
# Test in all cases: DAPPL (digital affinity profiling via proximity ligation, sequencing); 10 mM Tris-HCl pH 7.5, 50 mM NaCl, 1 mM DTT, 4% glycerol, room temperature, 30 min; GST-TFs on glutathione beads, 16-mer random dsDNA library, 0.1% formaldehyde crosslink after washing; high values mean tight binding
# [1] = target: T1, FEV (Homo sapiens, UniProt Q99581 1-238); conditions: protein: recombinant; tags: N-terminal GST; dsDNA, one strand shown
# T1 sequence: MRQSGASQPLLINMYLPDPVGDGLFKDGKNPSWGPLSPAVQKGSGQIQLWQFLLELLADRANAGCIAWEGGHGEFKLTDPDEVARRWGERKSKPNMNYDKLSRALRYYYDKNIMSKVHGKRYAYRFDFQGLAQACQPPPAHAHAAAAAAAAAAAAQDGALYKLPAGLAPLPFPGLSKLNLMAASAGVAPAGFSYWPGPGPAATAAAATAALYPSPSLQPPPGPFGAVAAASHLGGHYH
# In short: (§1)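 Pools of DNA-barcoded human transcription factors, expressed in yeast as GST fusions on glutathione beads and combined with a tag-only sample, were incubated with 200 nmole of a 16-mer random double-stranded DNA library. Incubation took 30 min at room temperature in Tris/NaCl/DTT/glycerol buffer and was followed by washing, 0.1% formaldehyde crosslinking, proximity ligation (BsaI/T4 ligase, 1 h, 37 °C), PCR amplification and sequencing on an Illumina NextSeq500. Binding signal is the ratio of a hexamer's read frequency for a factor to its frequency for the tag-only sample.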
# [2] = target: ETV5 (Homo sapiens, UniProt P41161 1-510); conditions: protein: recombinant; tags: N-terminal GST; dsDNA, one strand shown
# ETV5, sequence (P41161 whole entry): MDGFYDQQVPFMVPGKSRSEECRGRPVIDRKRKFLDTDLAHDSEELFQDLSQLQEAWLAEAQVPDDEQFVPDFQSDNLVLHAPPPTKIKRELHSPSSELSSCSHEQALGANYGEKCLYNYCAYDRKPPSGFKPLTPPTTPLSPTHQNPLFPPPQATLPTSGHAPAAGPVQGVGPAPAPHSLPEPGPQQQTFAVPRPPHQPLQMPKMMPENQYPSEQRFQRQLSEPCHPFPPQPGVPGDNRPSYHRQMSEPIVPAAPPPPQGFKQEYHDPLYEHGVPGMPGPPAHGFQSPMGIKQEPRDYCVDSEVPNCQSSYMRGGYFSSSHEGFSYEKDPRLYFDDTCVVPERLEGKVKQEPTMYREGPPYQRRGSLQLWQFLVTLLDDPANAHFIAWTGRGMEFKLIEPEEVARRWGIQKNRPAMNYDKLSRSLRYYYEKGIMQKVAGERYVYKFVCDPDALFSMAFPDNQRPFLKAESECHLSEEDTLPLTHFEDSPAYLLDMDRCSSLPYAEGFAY
# In short: as §1
# [3] = target: HSF1 (Homo sapiens, UniProt Q00613 1-529); conditions: protein: recombinant; tags: N-terminal GST; chain copies: 3; dsDNA, one strand shown
# HSF1, sequence (Q00613 whole entry): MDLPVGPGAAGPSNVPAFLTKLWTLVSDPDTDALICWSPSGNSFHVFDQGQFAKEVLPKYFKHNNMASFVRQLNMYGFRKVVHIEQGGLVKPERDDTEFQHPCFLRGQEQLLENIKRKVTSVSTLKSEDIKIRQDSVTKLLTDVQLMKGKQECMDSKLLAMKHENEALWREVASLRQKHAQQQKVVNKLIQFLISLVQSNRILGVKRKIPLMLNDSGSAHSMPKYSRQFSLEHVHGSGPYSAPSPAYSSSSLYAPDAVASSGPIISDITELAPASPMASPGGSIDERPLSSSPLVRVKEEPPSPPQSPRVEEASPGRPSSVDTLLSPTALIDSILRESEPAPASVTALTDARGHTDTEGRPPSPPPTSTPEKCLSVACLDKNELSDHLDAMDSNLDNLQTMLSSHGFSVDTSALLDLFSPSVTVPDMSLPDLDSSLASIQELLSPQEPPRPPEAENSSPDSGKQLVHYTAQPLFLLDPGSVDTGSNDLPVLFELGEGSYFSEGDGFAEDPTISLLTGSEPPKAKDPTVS
# In short: as §1
# [4] = target: T2, SPIC (Homo sapiens, UniProt Q8N5J4 1-248); conditions: protein: recombinant; tags: N-terminal GST; dsDNA, one strand shown
# T2 sequence: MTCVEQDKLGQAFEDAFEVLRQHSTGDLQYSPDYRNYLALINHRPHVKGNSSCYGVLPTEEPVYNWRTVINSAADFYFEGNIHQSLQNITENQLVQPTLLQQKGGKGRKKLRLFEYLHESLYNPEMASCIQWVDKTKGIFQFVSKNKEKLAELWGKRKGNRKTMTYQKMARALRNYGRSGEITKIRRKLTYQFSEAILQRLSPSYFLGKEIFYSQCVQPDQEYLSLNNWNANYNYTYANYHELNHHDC
# In short: as §1
# [5] = target: ELF4 (Homo sapiens, UniProt Q99607 1-663); conditions: protein: recombinant; tags: N-terminal GST; dsDNA, one strand shown
# ELF4, sequence (Q99607 whole entry): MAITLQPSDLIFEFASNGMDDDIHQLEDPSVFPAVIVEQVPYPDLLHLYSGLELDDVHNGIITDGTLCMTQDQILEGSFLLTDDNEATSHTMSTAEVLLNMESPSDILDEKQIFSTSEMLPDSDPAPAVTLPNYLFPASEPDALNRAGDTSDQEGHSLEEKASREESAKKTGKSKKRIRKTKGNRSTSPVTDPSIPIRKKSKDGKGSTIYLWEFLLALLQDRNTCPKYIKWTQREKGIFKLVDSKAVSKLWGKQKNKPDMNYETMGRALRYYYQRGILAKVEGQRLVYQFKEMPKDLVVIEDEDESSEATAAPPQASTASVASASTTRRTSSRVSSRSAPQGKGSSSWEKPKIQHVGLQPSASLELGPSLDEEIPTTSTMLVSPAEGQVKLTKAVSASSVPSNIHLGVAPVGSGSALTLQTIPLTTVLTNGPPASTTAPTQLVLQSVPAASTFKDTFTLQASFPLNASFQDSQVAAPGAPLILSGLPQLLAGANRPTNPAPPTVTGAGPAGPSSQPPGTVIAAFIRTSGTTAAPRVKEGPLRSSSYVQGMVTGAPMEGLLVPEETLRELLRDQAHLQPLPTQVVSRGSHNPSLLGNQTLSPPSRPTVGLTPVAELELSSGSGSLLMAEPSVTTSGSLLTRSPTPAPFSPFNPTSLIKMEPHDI
# In short: as §1
# [6] = target: T3, ELK4 (Homo sapiens, UniProt P28324-2 1-405); conditions: protein: recombinant; tags: N-terminal GST; dsDNA, one strand shown
# T3 sequence: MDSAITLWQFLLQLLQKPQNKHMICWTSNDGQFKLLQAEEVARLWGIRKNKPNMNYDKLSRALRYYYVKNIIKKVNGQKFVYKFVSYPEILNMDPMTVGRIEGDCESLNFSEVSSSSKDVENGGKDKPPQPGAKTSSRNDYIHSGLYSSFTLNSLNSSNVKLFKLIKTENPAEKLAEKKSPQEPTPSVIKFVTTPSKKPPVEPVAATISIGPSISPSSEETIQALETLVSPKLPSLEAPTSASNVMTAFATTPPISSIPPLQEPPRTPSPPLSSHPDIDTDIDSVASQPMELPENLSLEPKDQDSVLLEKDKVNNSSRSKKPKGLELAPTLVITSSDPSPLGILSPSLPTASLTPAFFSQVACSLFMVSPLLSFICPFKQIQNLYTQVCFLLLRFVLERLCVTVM
# In short: as §1
# [7] = target: T4, ETV2 (Homo sapiens, UniProt O00321 1-342); conditions: protein: recombinant; tags: N-terminal GST; dsDNA, one strand shown
# T4 sequence: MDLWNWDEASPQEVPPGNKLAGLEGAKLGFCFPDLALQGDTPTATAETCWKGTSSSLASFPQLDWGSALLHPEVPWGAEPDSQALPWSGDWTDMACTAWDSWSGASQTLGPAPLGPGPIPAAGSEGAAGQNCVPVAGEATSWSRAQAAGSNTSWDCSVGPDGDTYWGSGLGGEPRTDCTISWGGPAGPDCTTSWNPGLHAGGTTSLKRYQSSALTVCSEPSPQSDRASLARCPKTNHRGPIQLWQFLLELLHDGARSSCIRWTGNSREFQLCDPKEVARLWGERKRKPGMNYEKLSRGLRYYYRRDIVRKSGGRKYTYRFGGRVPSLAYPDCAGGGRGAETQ
# In short: as §1
# [8] = target: T5, ELF3 (Homo sapiens, UniProt P78545 1-371); conditions: protein: recombinant; tags: N-terminal GST; dsDNA, one strand shown
# T5 sequence: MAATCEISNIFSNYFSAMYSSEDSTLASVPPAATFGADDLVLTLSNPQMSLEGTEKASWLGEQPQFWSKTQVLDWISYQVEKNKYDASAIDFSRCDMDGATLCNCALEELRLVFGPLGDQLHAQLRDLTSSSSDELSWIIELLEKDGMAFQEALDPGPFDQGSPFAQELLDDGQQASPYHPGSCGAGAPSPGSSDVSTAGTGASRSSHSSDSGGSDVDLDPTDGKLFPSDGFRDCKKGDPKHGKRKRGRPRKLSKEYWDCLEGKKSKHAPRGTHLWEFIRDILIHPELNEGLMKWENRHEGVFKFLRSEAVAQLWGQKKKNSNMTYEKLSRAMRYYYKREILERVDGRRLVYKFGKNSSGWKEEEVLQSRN
# In short: as §1
# [9] = target: CRX (Homo sapiens, UniProt O43186 1-299); conditions: protein: recombinant; tags: N-terminal GST; dsDNA, one strand shown
# CRX, sequence (O43186 whole entry): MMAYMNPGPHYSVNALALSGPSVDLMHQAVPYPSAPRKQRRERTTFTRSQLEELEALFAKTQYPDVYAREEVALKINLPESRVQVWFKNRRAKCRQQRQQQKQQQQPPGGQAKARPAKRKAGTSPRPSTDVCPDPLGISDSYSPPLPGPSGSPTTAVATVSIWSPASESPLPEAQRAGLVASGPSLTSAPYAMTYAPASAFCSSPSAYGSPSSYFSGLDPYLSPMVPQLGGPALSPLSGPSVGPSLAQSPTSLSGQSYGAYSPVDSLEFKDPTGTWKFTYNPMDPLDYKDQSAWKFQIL
# In short: as §1
# [10] = target: ETV1 (Homo sapiens, UniProt P50549 1-477); conditions: protein: recombinant; tags: N-terminal GST; dsDNA, one strand shown
# ETV1, sequence (P50549 whole entry): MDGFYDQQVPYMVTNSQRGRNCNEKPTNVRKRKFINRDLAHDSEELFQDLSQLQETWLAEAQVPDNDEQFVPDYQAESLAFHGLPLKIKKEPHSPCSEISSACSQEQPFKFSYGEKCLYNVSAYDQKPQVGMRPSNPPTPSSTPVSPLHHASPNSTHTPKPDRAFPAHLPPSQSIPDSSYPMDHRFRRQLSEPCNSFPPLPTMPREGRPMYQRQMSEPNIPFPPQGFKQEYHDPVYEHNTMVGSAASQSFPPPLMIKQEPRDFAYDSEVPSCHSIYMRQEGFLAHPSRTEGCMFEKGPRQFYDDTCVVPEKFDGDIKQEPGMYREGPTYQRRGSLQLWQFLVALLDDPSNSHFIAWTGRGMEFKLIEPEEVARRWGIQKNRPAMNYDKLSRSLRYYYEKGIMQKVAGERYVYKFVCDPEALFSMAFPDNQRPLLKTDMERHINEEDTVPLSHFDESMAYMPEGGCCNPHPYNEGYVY
# In short: as §1
# [11] = target: T6, ERF (Homo sapiens, UniProt P50548 1-548); conditions: protein: recombinant; tags: N-terminal GST; dsDNA, one strand shown
# T6 sequence: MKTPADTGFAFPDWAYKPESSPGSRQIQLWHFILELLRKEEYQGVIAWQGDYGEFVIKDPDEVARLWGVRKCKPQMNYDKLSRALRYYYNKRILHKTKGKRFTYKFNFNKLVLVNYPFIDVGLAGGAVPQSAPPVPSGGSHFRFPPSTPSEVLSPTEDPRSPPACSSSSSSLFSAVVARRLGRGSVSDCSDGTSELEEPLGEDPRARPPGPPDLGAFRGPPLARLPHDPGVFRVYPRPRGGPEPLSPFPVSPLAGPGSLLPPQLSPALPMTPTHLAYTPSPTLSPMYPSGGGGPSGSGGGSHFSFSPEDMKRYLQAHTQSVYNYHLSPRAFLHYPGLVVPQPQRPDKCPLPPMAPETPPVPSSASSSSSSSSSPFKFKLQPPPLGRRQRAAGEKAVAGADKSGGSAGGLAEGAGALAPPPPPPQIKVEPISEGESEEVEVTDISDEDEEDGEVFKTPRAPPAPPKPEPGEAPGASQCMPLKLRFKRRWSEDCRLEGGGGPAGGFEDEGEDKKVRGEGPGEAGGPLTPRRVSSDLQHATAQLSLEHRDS
# In short: as §1
# [12] = target: T7, ETV3L (Homo sapiens, UniProt Q6ZN32 1-361); conditions: protein: recombinant; tags: N-terminal GST; dsDNA, one strand shown
# T7 sequence: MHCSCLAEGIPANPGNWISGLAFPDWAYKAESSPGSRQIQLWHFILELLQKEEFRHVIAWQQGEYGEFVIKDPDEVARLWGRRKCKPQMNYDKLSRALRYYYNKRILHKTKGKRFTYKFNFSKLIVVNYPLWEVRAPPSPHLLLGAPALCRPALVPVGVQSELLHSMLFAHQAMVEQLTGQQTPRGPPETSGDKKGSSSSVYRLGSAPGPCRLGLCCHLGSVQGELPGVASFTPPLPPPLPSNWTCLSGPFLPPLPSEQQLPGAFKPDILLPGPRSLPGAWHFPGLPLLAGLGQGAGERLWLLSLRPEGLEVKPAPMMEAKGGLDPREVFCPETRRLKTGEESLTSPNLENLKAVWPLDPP
# In short: as §1
# [13] = target: T8, ETS2 (Homo sapiens, UniProt P15036 1-469); conditions: protein: recombinant; tags: N-terminal GST; dsDNA, one strand shown
# T8 sequence: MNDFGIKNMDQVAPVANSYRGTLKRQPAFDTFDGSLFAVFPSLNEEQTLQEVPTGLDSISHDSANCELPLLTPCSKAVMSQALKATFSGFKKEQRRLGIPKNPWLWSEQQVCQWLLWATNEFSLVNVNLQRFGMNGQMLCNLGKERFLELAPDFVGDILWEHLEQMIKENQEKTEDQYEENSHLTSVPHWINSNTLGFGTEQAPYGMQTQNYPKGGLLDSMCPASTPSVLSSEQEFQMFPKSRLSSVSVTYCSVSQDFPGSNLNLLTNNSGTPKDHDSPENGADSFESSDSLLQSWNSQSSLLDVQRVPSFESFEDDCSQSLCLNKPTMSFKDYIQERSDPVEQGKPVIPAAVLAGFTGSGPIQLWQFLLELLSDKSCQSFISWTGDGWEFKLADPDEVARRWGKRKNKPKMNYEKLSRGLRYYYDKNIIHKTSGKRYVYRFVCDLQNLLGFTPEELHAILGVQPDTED
# In short: as §1
# [14] = target: T9, SPDEF (Homo sapiens, UniProt O95238 1-335); conditions: protein: recombinant; tags: N-terminal GST; dsDNA, one strand shown
# T9 sequence: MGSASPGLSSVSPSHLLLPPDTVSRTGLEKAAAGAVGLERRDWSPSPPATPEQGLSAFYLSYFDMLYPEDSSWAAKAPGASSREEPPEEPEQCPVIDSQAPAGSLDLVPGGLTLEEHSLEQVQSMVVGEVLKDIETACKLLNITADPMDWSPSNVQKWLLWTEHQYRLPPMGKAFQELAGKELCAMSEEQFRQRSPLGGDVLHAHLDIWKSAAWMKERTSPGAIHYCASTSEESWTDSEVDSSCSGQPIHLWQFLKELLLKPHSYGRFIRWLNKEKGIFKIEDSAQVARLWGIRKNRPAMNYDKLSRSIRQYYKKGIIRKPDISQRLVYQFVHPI
# In short: as §1
# [15] = target: T10, ETV7 (Homo sapiens, UniProt Q9Y603 1-341); conditions: protein: recombinant; tags: N-terminal GST; dsDNA, one strand shown
# T10 sequence: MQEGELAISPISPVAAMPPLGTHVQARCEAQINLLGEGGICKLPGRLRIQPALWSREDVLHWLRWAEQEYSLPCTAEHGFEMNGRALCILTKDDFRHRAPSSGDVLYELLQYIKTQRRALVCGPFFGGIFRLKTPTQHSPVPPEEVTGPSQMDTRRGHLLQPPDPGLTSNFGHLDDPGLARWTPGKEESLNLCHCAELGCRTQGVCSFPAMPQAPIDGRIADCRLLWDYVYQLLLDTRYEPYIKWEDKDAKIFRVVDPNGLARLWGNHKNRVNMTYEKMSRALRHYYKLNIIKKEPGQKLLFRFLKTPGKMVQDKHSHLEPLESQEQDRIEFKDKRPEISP
# In short: as §1
# [16] = target: T11, ELF5 (Homo sapiens, UniProt Q9UKW6-2 1-255); conditions: protein: recombinant; tags: N-terminal GST; dsDNA, one strand shown
# T11 sequence: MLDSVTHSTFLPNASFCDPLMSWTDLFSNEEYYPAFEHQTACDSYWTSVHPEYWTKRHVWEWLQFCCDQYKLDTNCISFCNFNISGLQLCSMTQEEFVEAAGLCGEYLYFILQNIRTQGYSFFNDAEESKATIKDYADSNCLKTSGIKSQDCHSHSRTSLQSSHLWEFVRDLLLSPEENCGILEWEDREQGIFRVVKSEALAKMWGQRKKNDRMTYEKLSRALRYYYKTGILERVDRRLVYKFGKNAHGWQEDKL
# In short: as §1
# [17] = target: T12, ETV3 (Homo sapiens, UniProt P41162-2 1-143); conditions: protein: recombinant; tags: N-terminal GST; dsDNA, one strand shown
# T12 sequence: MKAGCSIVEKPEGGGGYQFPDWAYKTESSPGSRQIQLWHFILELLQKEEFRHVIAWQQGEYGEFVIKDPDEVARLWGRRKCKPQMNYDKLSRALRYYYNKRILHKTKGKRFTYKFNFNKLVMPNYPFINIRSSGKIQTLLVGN
# In short: as §1
# [18] = target: ETV6 (Homo sapiens, UniProt P41212 1-452); conditions: protein: recombinant; tags: N-terminal GST; dsDNA, one strand shown
# ETV6, sequence (P41212 whole entry): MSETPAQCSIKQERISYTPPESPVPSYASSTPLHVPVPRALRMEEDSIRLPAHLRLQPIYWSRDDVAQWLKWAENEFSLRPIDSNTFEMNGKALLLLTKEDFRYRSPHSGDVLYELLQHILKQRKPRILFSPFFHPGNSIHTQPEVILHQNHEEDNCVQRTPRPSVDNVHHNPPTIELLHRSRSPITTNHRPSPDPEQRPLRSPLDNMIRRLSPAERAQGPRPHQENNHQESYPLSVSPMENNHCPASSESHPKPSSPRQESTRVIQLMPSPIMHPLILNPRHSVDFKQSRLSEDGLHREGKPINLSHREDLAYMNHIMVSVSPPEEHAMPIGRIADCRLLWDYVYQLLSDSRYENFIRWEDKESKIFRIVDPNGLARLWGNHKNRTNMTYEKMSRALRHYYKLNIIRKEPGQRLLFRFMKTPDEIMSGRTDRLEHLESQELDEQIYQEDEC
# In short: as §1
sequence,measurement,setting,value
CCTTGC,binding signal,[1],"1.27 fold enrichment (6-mer frequency, TF over GST control)"
same,binding signal,[2],"1.17 fold enrichment (6-mer frequency, TF over GST control)"
same,binding signal,[3],"1.04 fold enrichment (6-mer frequency, TF over GST control)"
same,binding signal,[4],"1.45 fold enrichment (6-mer frequency, TF over GST control)"
same,binding signal,[5],"1.27 fold enrichment (6-mer frequency, TF over GST control)"
same,binding signal,[6],"1.2 fold enrichment (6-mer frequency, TF over GST control)"
same,binding signal,[7],"1.44 fold enrichment (6-mer frequency, TF over GST control)"
same,binding signal,[8],"1.49 fold enrichment (6-mer frequency, TF over GST control)"
same,binding signal,[9],"1.02 fold enrichment (6-mer frequency, TF over GST control)"
same,binding signal,[10],"1.33 fold enrichment (6-mer frequency, TF over GST control)"
same,binding signal,[11],"1.43 fold enrichment (6-mer frequency, TF over GST control)"
same,binding signal,[12],"1.42 fold enrichment (6-mer frequency, TF over GST control)"
same,binding signal,[13],"1.22 fold enrichment (6-mer frequency, TF over GST control)"
same,binding signal,[14],"1.34 fold enrichment (6-mer frequency, TF over GST control)"
same,binding signal,[15],"1.41 fold enrichment (6-mer frequency, TF over GST control)"
same,binding signal,[16],"1.28 fold enrichment (6-mer frequency, TF over GST control)"
same,binding signal,[17],"1.35 fold enrichment (6-mer frequency, TF over GST control)"
same,binding signal,[18],"1.21 fold enrichment (6-mer frequency, TF over GST control)"
